Measurements: PubChem BioAssay (Tox21)
Records with an inconclusive call do not appear. Values without a mark were called inactive. The call rests on the fitted dose curve; in most records, active means well fitted activation curve with a large enough effect in the repeat runs; inconclusive means weak or mixed curves; inactive means flat fitted curve, though single readings scatter.

Test: A CellTox Green Cytotoxicity Assay to monitor cytotoxicity in HEK293 cells - 32 hour (AID 1224881); further: nearly all actives have a fitted effect of over 40% in size
Conditions: CellTox Green fluorescence; series mostly up to 76.8 µM; cytotoxicity increase: at the top concentration
From the text: National Center for Advancing Translational Sciences [NCATS]
NIH Chemical Genomics Center [NCGC]
U.S. Environmental Protection Agency [EPA]
National Institutes of Environmental Health Sciences [NIEHS]
National Toxicology Program [NTP]
Cell-based models are critical for drug discovery. Determining the natural cytotoxic effects resulting from test compounds is an essential research activity. A CellTox Green Cytotoxicity Assay to monitor cytotoxicity in real time of continues cell culture during 40 hours of the compound treatment was used to screen Tox21 10K library compounds in Hek293 cells. CellTox Green Cytotoxicity Assay is a nonlytic, homogeneous, biofluorescent method to measure cytotoxicity in cell culture after experimental manipulation. The assay system uses a proprietary asymmetric cyanine dye that is excluded from viable cells but preferentially stains the dead cell's DNA. […] Viable cells produce no appreciable increases in fluorescence. Therefore, the fluorescence signal produced by the binding interaction with dead cell DNA is proportional to cytotoxicity.
The mixture of Hek293 cell suspension and reagents were dispensed at 600cells/6 ul/well in 1536-well tissue culture treated black solid bottom plates using a Multidrop dispenser. After the assay plates were incubated at a 37 C/5% CO2 incubator for 5 hours, 23 nL of compounds dissolved in DMSO, positive and negative controls was transferred to the assay plate by a pintool work station. The plates were incubated at 37 C for 40 hours. The fluorescence intensity were measured at 0h, 8h, 16h, 24h, 32h and 40h time points using ViewLux plate reader during compound treatment.
On the % scale 0 is the no-effect control and ±100 the full control effect.

| SMILES | cytotoxicity increase |
| --- | --- |
| C=CCCC(=O)O | 6.59% |
| Cc1ccc(C(=O)c2ccc(CC(=O)O)n2C)cc1 | -5.36% [at 35.3 µM] |
| CCCCc1ccc2c(n1)[C@@H](c1ccc(OC)cc1C[C@H](C)C(=O)O)[C@H](C(=O)O)[C@H]2c1ccc2c(c1)OCO2 | -11.2% |
| CCCCCCCCCCCCCCC(=O)O | -4.48% |
| [Ca+2] | 4.23% |
| N[C@@H](CCC(=O)O)C(=O)O | 0.0975% |
| O=C(O)Cc1csc(-c2ccc(Cl)cc2)n1 | -5.78% [at 35.3 µM] |
| C[N+](C)(C)CCCCCCCCCC[N+](C)(C)C | 0.255% [at 35.3 µM] |
| O=[N+]([O-])c1cncn1CCN1CCOCC1 | -14.4% [at 35.3 µM] |
| Nc1ccccn1 | 6.3% |
| CCOC(=O)COC(=O)c1ccccc1C(=O)OCC | -15.7% |
| Cc1cccc(C)c1NC(=O)CC12CCCN1CCC2 | 3.24% [at 35.3 µM] |
| O=C(CO)[C@@H](O)[C@H](O)[C@H](O)CO | -0.239% |
| Cc1ccc(C(=O)Nc2ccc(S(=O)(=O)O)c3cc(S(=O)(=O)O)cc(S(=O)(=O)O)c23)cc1NC(=O)c1cccc(NC(=O)Nc2cccc(C(=O)Nc3cc(C(=O)Nc4ccc(S(=O)(=O)O)c5cc(S(=O)(=O)O)cc(S(=O)(=O)O)c45)ccc3C)c2)c1 | 8.48% [at 35.3 µM] |
| CC[C@H]1OC(=O)[C@H](C)[C@@H](O[C@H]2C[C@@](C)(OC)[C@@H](O)[C@H](C)O2)[C@H](C)[C@@H](O[C@@H]2O[C@H](C)C[C@H](N(C)C)[C@H]2O)[C@](C)(OC)C[C@@H](C)C(=O)[C@H](C)[C@@H](O)[C@]1(C)O | -3.78% |
| COCCOC[C@H](CC1(C(=O)NC2CCC(C(=O)O)CC2)CCCC1)C(=O)Oc1ccc2c(c1)CCC2 (stereo not given in full) | 0.687% |
| CC1CCC(CO)CC1 (stereo not given) | 4.69% |
| Nc1ccncc1N | 2.35% [at 35.3 µM] |
| CC(C)(C)c1ccc(-c2ccc(C(C)(C)C)cc2)cc1 | 6.06% |
| Cc1ccccc1N=C(N)N=C(N)N | -9.44% |

| SMILES | cytotoxicity increase |
| --- | --- |
| CCC1C(=O)OCC1Cc1cncn1C (stereo not given) | -10.2% [at 35.3 µM] |
| C[C@H]1[C@H](NC(=O)/C(=N/OC(C)(C)C(=O)O)c2csc(N)n2)C(=O)N1S(=O)(=O)O (stereo in doubt) | -1.42% [at 35.3 µM] |
| C=CN1CCCCCC1=O | 1.79% |
| CC[N+](CC)(CC(=O)Nc1c(C)cccc1C)Cc1ccccc1 (tested in a mixture with another compound) | -3.97% [at 35.3 µM] |
| C=CC(=O)OCCCl | 1.6% |
| CC(C)[C@H]1CC[C@@H](C)CC1=O | 0.866% |
| CCO[Si](OCC)(OCC)c1ccccc1 | -1.95% |
| CCCC[N+](C)(CCCC)CCCC | -5.75% |
| Cc1ccc(C(=O)c2ccccc2)cc1 | 3.27% |
| NC(=O)N[C@@H](CCC(=O)O)C(=O)O | -1.41% [at 35.3 µM] |
| O=S(=O)(O)c1cccc2c(S(=O)(=O)O)cccc12 | 27% |
| CC(C)(N)C#N | -0.832% |
| O=C1c2ccccc2C(=O)c2cc(O)ccc21 | -43.3% |
| CCCCOCCOC(=O)CCCCCCCCC(=O)OCCOCCCC | 5.73% |
| CCCCCCCC1CCCC1=O (stereo not given) | -0.788% |
| CC(C)(C)C(=O)Oc1ccc(S(=O)(=O)Nc2ccccc2C(=O)NCC(=O)O)cc1 | -7.53% [at 35.3 µM] |
| C=C(C)C(=O)OCCOCCOCCOCCOC(=O)C(=C)C | -13.6% |
| O=C(O)CNC(=O)c1ccc(CO)o1 | -0.347% |
| CC1(C)OC[C@@H](COC(=O)CCc2ccc(OC[C@@H](O)CNCCNC(=O)N3CCOCC3)cc2)O1 | -2.16% [at 35.3 µM] |
| CCC(C(=O)NC(=O)NC(C)=O)c1ccccc1 (stereo not given) | 0.489% [at 35.3 µM] |
